Most compounds without a hit are left out; they make up all but 2.8% or so of the library.
Giardia killer: Giardia lamblia killing; activity change, % at 7.66 µM, hits read low; Giardia lamblia trophozoite viability; AID 540267; actives 0.15% (n = 340,000); in the data active = activity change below about -80%; inconclusive = between about -30% and that limit;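 note: parasites exposed to compound for two days anaerobically before the ATP read; % is set by controls: 0 for no effect and ±100 for the full control effect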
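Giardia trophozoites, 100 cells per well, were exposed to compounds for 48 hrs at 37 deg C under anaerobic conditions; viability was then read as ATP content by bioluminescence after 15-30 min at room temperature.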
D3 antag: blocks the human D3 dopamine receptor | P35462 | D3R cells, DiscoveRx beta-arrestin luminescence, antagonist mode; hits give low values | max response, negative = inhibition, % | actives 2.5% (n = 360,000); in the data active = max response below about -50%; inconclusive = no clear call, values can overlap the other calls; note: % is set by controls: 0 for no effect and ±100 for the full control effect
Target sequence (P35462 whole entry, looked up): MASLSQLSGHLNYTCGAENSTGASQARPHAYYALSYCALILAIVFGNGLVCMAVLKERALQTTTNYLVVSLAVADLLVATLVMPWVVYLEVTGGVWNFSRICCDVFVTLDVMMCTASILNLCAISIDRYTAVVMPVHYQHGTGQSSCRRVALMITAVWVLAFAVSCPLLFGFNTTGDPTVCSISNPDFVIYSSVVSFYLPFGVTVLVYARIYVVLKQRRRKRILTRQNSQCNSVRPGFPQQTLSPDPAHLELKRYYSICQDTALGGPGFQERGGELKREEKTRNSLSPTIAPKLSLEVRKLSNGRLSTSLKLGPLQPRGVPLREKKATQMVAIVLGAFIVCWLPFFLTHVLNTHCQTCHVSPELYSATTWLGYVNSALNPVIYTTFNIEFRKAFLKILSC
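Cells plated overnight at 1500 cells/well, then exposed to library compounds with dopamine controls for 90 minutes at 37 degrees C. DiscoveRx reagent added for 30–60 minutes at room temperature; luminescence read, quantitative HTS format.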
B2AR arrestin: recruits beta-arrestin to the human beta2-adrenergic receptor; Potency, µM (top dose mostly 46.1 µM), inactives show top-dose activation, actives largely listed as activators; AID 492947; actives 0.02% (n = 330,000); P07550; beta-arrestin recruitment to beta2AR, cell-based reporter; active = well fitted activation curve with a large enough effect; inconclusive = small, poorly fitted or top-dose-only effect;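 note: potency is the fitted concentration of half-maximal effect; 0% = DMSO controls and full agonism = EC100 isoproterenol or metaproterenol; nearly all actives have a fitted effect of over 65% in size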
D3 ag: D3 dopamine receptor (human) agonism; D3R DiscoveRx beta-arrestin cells, luminescence, 90 min; actives 0.58% (n = 410,000); max activation, %; P35462; in the data active = max activation above about 30%; note: 0% is about no effect
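Agonist-mode cell screen: cells plated at 1500/well and incubated overnight at 37 °C, then exposed to library compounds for 90 min at 37 °C. Detection reagent was added for 30–60 min at room temperature, and luminescence was read.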
Numbers without * were called inactive; ? = inconclusive; nt = no result shown; ! = not active in a repeat.

SMILES	Giardia killer	D3 antag	B2AR arrestin	D3 ag
CCCNC(=O)NS(=O)(=O)c1cnccc1Sc1ccc(Cl)c(Cl)c1	3.2	-53.4*	-0.8%	9.9
CC(=NNc1nc2ccccc2s1)c1ccncn1	26.8	-57.4*	nt	-8.7
CCOCCCNC(=O)c1cc2c(-c3ccc(OC)c(OC)c3)nn(C)c2s1	nt	nt	nt	1.0
COc1ccc(OC)c(CN2CCN(c3ccccc3OC)CC2)c1	-17.9	-91.9*	0.1%	-54.7
O=C(CCSCCc1ccccn1)Nc1ccc(Cl)cn1	8.4	-61.8*	-0.5%	-2.1
O=C(NCCC(=O)N1CCN(c2ccccc2O)CC1)c1ccc(Cl)cc1	8.5	-5.2	-0.3%	7.9
Cc1ccc(N=C2C(=S)N(c3ccc(C)cc3)C(=N)N2/N=C/c2ccc(Cl)cc2)cc1	8.2	-50.9*	-0.2%	-0.1
CCN(CC)CCOc1ccc2nc(N(C)C)sc2c1	-5.2	-59.3*	-2.1%	0.7
O/N=C/CCn1c(=S)sc2ccccc21	2.4	-50.6*	0.3%	-7.9
Nc1ccc(C#Cc2ccc3sc4ccccc4c(=O)c3c2)cc1	1.1	50.9	nt	43.6*
O=C(Nc1nnc(C2CC2)s1)c1ccc(Cl)c(S(=O)(=O)N2CCc3ccccc3C2)c1	4.1	0.0	0.9%	41.2*
Nc1nc(-c2ccc(Cl)cc2)c(N=Nc2ccc(S(=O)(=O)N3CCOCC3)cc2)s1	-5.8	-53.6*	0.0%	-0.4
CC12CCC3C(CCC4CC(O)CCC43C)C1CC(O)C2 (stereo not drawn)	6.0	82.3	nt	30.7*
Clc1ccc(CN2CCCCCCC2)cc1	-3.2	-4.5	-0.5%	-8.6
O=C(Nc1ccc(Cl)cc1)c1cnn2c1NC(c1ccccc1)=CC2c1ccccc1 (stereo not drawn)	nt	nt	nt	1.8
COc1ccc(C(=O)C(CN2CCOCC2)c2ccccc2)cc1 (stereo not drawn)	-11.9	-22.2	-0.1%	-17.1
O=C(Nc1cccc(NC(=O)c2ccc([N+](=O)[O-])o2)c1)c1ccco1	-84.7*	-7.7	0.2%	0.6
COc1ccc(C(CNC(=O)c2cc3c(s2)CCC(C)C3)N2CCOCC2)cc1 (stereo not drawn)	-7.7	-103.2*	0.0%	-28.1
CC1COCC(C)N1C1=C(Cl)C(=O)c2ccccc2C1=O (stereo not drawn)	16.1	-58.3*	nt	-8.7
CN1CCC(OC(=O)c2ccc(Br)cc2)CC1	23.4	?	nt	-10.3
COc1ccc(CNC(=O)CSc2nc3ccsc3c(=O)n2Cc2ccccc2Cl)cc1	nt	nt	nt	8.8
CCOc1ccccc1CN1CCN(Cc2[nH]c3ccccc3c2C)CC1CCO (stereo not drawn)	7.3	-53.3*	-0.4%	-4.2
Cc1ccc(S(=O)(=O)N2CCC(C(=O)NCC3CC3)CC2)cc1	9.7	0.4	0.0%	5.5
CC(=O)c1ccc(N2C(=O)N(Cc3ccc(F)cc3)c3ccccc3S2(=O)=O)cc1	nt	nt	nt	49.5*
COc1cc2c(-c3cc(F)cc(F)c3)c(-c3ccsc3)oc(=O)c2cc1OC	3.2	0.8	0.5%	25.1
SMILES	Giardia killer	D3 antag	B2AR arrestin	D3 ag
Cc1ccc2ccc3cc(C(=O)Nc4ccc(C)c(F)c4)nc3c2[nH]1	nt	nt	nt	4.8
Cc1cc(C)n(CCCNCC(O)c2ccccc2)n1 (stereo not drawn)	-8.1	-64.2*!	-0.1%	-27.3
CCN(CC)CC(=O)N1c2ccccc2Sc2ccccc21	-1.2	-16.4	0.0%	-7.4
CC(=O)NC1CC2CCC(C1)N2Cc1ccc(C)cc1 (stereo not drawn)	-1.1	-3.8	0.0%	-8.6
CC(=O)OCc1cnc(C)c2oc(=O)c(C(=O)Nc3ccc(F)cc3C)cc12	nt	nt	nt	-3.8
COc1cccc(C(=O)Nn2cnnc2)c1	4.1	0.9	0.2%	30.5*
NC[C@H]1O[C@H](O[C@H]2[C@H](O[C@@H]3O[C@H](CO)[C@@H](O)[C@H]3O)C(O)[C@H](N)C[C@@H]2N)[C@H](N)[C@@H](O)[C@@H]1O (stereo partly drawn)	nt	nt	nt	2.4
Cc1ccc(OCCN2CCN(C)CC2)c([N+](=O)[O-])c1	-21.5	-53.1*	-0.5%	7.2
COc1ccc([N+](=O)[O-])cc1NC(=O)CCN1CCN(C)CC1	6.7	5.1	-1.5%	-6.8
COc1ccccc1C1CCN(Cc2ccc(C)cc2)CC1	-1.1	?	0.3%	-43.3
N#C/C(=N/Nc1ccc([N+](=O)[O-])cc1)C(=N)N1CCCCC1	-17.0	-54.2*	0.0%	-12.0
CCOC(=O)c1cnc(NCc2ccc(OC)cc2OC)c2ccccc12	nt	nt	nt	9.6
Clc1cccc(CN2CCN(Cc3ccco3)CC2)c1	-18.0	-65.7*	-0.1%	-41.4
CC(=O)c1c(C)oc2c1C(=O)c1ccccc1C2=O	?	-16.9	-0.6%	-16.8
COc1ccc(CCn2c(=O)c3cccnc3n(CC(=O)Nc3ccc(C)c(F)c3)c2=O)cc1OC	nt	nt	nt	-8.4
O=C(c1ccccc1)N1CCN(CC2CC=CCC2)CC1 (stereo not drawn)	-3.8	-60.2*	-0.2%	-4.3
Cc1ccc(NC(=O)c2ccc(Nc3c([N+](=O)[O-])cc([N+](=O)[O-])cc3[N+](=O)[O-])cc2)cc1	?	-76.8*	-1.7%	-16.0
O=[N+]([O-])c1ccc2nc(NN=Cc3ccc(O)cc3)sc2c1	6.5	-51.9*	nt	-3.7
COC(=O)c1sc(NC(=O)c2cc3nc(-c4ccc(Br)cc4)cc(C(F)(F)F)n3n2)c(C(=O)OC)c1C	nt	nt	nt	1.4
C[C@@]12CCC[C@H]1[C@@H]1CC[C@H]3C[C@@H](O)CC[C@]3(C)[C@H]1CC2	nt	nt	nt	2.6
COc1ccc2c(C)c(CCC(=O)NCCc3ccc(Cl)cc3)c(=O)oc2c1	nt	nt	nt	-3.6
CCCCNc1c(-c2ccc(OC)c(SC3CCCCC3)c2)nc2cc(C)ccn12	7.6	55.7	-0.9%	9.7
Cc1ccc(N2C(=O)C(c3c(C)[nH]n(-c4ccccc4)c3=O)(C(F)(F)F)C3=C2CC(C)(C)CC3=O)cc1 (stereo not drawn)	-6.7	-74.9*	-0.2%	2.8
O=C(C1CCC(CNS(=O)(=O)c2ccc(Br)s2)CC1)N1CCN(c2ccccc2)CC1 (stereo not drawn)	nt	nt	nt	14.7
CSc1ccc(CN2CCSCC2)cc1	15.7	-15.9	0.0%	-3.3
SMILES	Giardia killer	D3 antag	B2AR arrestin	D3 ag
CN(C)c1ccc(N=Nc2nc3ccccc3n2C)cc1	4.5	-74.5*	0.2%	-19.6
CCCNC(=S)NCCN1CCCCC1	6.9	-62.5*	-0.8%	-1.0
CC(=O)N1CCOc2cc(S(=O)(=O)NCc3ccccc3Cl)c(C)cc21	nt	nt	nt	-30.5
CC1CCCN(C(=O)c2cc3c(Cl)nc4ccccc4c3s2)C1 (stereo not drawn)	nt	nt	nt	8.1
NC(=O)[C@@H]1C[C@]2(NC(=O)NC2=O)c2cc(F)ccc2O1	nt	nt	nt	-0.9
CCOc1ccc(OCCNC2CCCC2)cc1	23.6	-60.0*	0.0%	-3.5
CC(C)CC(NC(=O)C1CCCN1C(=O)OC(C)(C)C)C(=O)NCC(N)=O (stereo not drawn)	-9.2	-58.5*	0.2%	5.5
NC[C@@H]1O[C@H](O[C@H]2[C@@H](O)[C@H](O[C@@H]3[C@@H](O)[C@H](N)C[C@H](N)[C@H]3O[C@H]3O[C@H](CN)[C@@H](O)[C@H](O)[C@H]3N)O[C@@H]2CO)[C@H](N)[C@@H](O)[C@@H]1O	nt	nt	nt	-1.6
